Source: PubChem BioAssay AID720697 (Broad Institute, 2013)
Results with a measured potency or affinity are listed apart. Inconclusive results are not listed. Calls of active or inactive are those of the source.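 How the source made its calls: active means signal loss with fitted half-maximal concentration at or below twice the top valid tested dose in every test run; inconclusive means runs disagree, flat 30 to 70% signal loss, or poor fit; inactive means all runs flat, opposite direction, or potency beyond limit.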

Test: general mammalian cell viability loss – inhibitor set, cherry-pick, set 2, cytotoxicity control for miR-122 modulator project, dose response (AID 720697)
Settings: HEK293T viability, CellTiter-Glo luminescence, 48 h; series mostly up to 26 µM

Structure (SMILES)	outcome
COc1ccc(S(=O)(=O)Nc2ccc3c(c2)CC(=O)N([C@@H](C)CO)C[C@@H](C)[C@H](CN(C)Cc2ccc(-c4ccccc4)cc2)O3)cc1	inactive
CCNC(=O)Nc1ccc2c(c1)C(=O)N(C)[C@H]1CC[C@H](CC(=O)Nc3cccc(F)c3)O[C@@H]1CO2	inactive
CC(=O)N1[C@H](CO)[C@@H](c2ccccc2)[C@H]1CN(C(=O)NC(C)C)C1CCCC1	inactive
CNC(=O)C[C@H]1CC[C@@H]2[C@@H](COc3ccc(NC(=O)Nc4ccc(Cl)cc4)cc3C(=O)N2C)O1	inactive
O=C(Nc1ccc(CN2CCOCC2)cc1)c1ccc(-c2ccc(Cl)cc2Cl)o1	inactive
CCNC(=O)Nc1ccc2c(c1)C(=O)N(C)[C@H]1CC[C@H](CC(=O)NCc3ccccc3F)O[C@H]1CO2	inactive
CN1C(=O)c2cc(NC(=O)c3cccc(F)c3)ccc2OC[C@H]2O[C@@H](CC(=O)NC3CCC3)CC[C@H]21	inactive
CN1C(=O)c2cc(NC(=O)c3cccc(F)c3)ccc2OC[C@@H]2O[C@@H](CC(=O)Nc3ccccc3)CC[C@@H]21	inactive
Cc1ccccc1NCN1C(=O)C2C3C=CC(C3)C2C1=O (centres undefined)	inactive
Cc1cc(CN(C)C(=O)c2cc(COc3ccc4ncccc4c3)on2)on1	inactive
CN1C[C@@H]2[C@H](c3ccccc31)[C@@H](CO)N2C(=O)Nc1ccccc1	inactive
CN1C(=O)c2cc(NC(=O)Nc3ccccc3F)ccc2OC[C@@H]2O[C@@H](CC(=O)NCc3ccc(-c4ccccc4)cc3)CC[C@H]21	inactive
C/C=C/c1ccc([C@@H]2[C@@H](CO)N(C(C)=O)[C@@H]2CN(C)C(=O)c2ccccn2)cc1	inactive
CN1C(=O)c2cc(NC(=O)Nc3cccc(Cl)c3)ccc2OC[C@H]2O[C@@H](CC(=O)NCCc3ccncc3)CC[C@H]21	inactive
CN1C(=O)c2cc(NC(=O)c3ccc(C(F)(F)F)cc3)ccc2OC[C@@H]2O[C@@H](CC(=O)NCc3ccc4c(c3)OCO4)CC[C@@H]21	inactive
COc1ccc(S(=O)(=O)N(C)C[C@@H]2Oc3cc(-c4cccc(F)c4)ccc3S(=O)(=O)N([C@@H](C)CO)C[C@H]2C)cc1	inactive
C[C@@H]1CN([C@H](C)CO)S(=O)(=O)c2ccc(C#CC3(O)CCCC3)cc2O[C@@H]1CN(C)C(=O)c1cccnc1	inactive
COc1cc(C(=O)Nc2ccc(S(=O)(=O)N3CCCCC3C)cc2)cc(OC)c1OC (centres undefined)	inactive
Cc1ccc(S(=O)(=O)NCCCNS(C)(=O)=O)cc1	inactive
COCC(=O)N(C)C[C@H]1[C@H](c2ccccc2)[C@@H](CO)N1C(=O)NC(C)C	inactive

Structure (SMILES)	outcome
COc1cccc(-c2ccc3c(c2)O[C@H](CN(C)C(=O)C2CCOCC2)[C@H](C)CN([C@H](C)CO)S3(=O)=O)c1	inactive
CCCNC(=O)C[C@H]1CC[C@@H]2[C@H](COc3ccc(NC(=O)c4cccs4)cc3C(=O)N2C)O1	inactive
O=C(CN1CCOCC1)NC[C@@H]1N[C@@H](CO)[C@@H]1c1ccc(-c2ccccc2)cc1	inactive
Cc1cc(C(C)(C)C)cc(S(=O)(=O)NCCc2ccncc2)c1C	inactive
C/C=C/c1ccc([C@H]2[C@@H](CO)N[C@@H]2CN(CC(C)C)C(=O)c2ccccn2)cc1	inactive
CC(C)Oc1ccc(CNCCC2(C(C)C)CCOC(C)(C)C2)cc1 (centres undefined)	inactive
CO[C@@H]1CN(C)C(=O)c2ccc(NC(=O)c3ccc(Oc4ccccc4)cc3)cc2OC[C@H](C)NC[C@H]1C	inactive
Cc1ccccc1NC(=O)Nc1ccc2c(c1)C(=O)N(C)[C@H]1CC[C@@H](CC(=O)O)O[C@H]1CO2	inactive
O=c1c2c3c(sc2nc2n1CCC2)CCCC3	inactive
CN1C(=O)c2cc(NC(=O)c3cccc(F)c3)ccc2OC[C@@H]2O[C@H](CC(=O)O)CC[C@@H]21	inactive
Cc1cc(C)n(C(=O)Cn2nc(C)c(Br)c2C)n1	inactive
O=C(NCCCN1CCCC1)c1ccc(CSCc2cccc(Cl)c2)o1	inactive
C[C@@H]1CN([C@@H](C)CO)C(=O)Cc2cc(NC(=O)C3CCCCC3)ccc2O[C@H]1CN(C)Cc1ccc(-c2ccccc2)cc1	inactive
c1cnc(N2CCN(Cc3c[nH]c4ccccc34)CC2)nc1	inactive
Cn1c(NC(=O)c2ccco2)c(-c2ccccc2Cl)c(=O)c2ccccc21	inactive
CCOC(=O)CSc1nnnn1-c1cccc2ccccc12	inactive
C[C@@H]1CN([C@H](C)CO)S(=O)(=O)c2ccc(C3=CCCC3)cc2O[C@@H]1CN(C)C(=O)C1CCOCC1	inactive
COc1ccc(S(=O)(=O)Nc2cc(C)cc(C)n2)c2ccccc12	inactive
CN(C[C@@H]1[C@@H](c2ccccc2)[C@H](CO)N1C(=O)C1CCC1)C(=O)c1ccccn1	inactive
